# PubChem BioAssay AID1159580 (chemical genetic matrix, 2015)
# Out of some 5,500 compounds screened, about 2,000 (36%) were called active. Not shown: some 18% with an inconclusive outcome. This is one part of the list. Unmarked numbers belong to inactive results. Cut-off read from the data, not from the text of the source: active = normalized growth mostly below about 0.91 (no sharp cut-off); inconclusive = no clear call, values can overlap the other calls; inactive = mostly above about 0.92.
# Assay: chemical genetic growth profiling, strain panel (AID 1159580);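 note: tested at 20 µM; growth read once vehicle control cultures reached saturation at 30 °C; 1 = growth at the plate median or of vehicle wells; lower values mean less growth of the strain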
# Conditions: growth OD
smiles,measurement,setting,value
O=C(O)CCCOc1ccc(Cl)cc1Cl,normalized growth,"S. cerevisiae deletion strains, locus YJR075W, strain HOC1, stronger effect = lower value",0.999
same,normalized growth,"S. cerevisiae deletion strains, locus YKL009W, strain mrt4, stronger effect = lower value",0.967
same,normalized growth,"S. cerevisiae deletion strains, locus YKL068W, stronger effect = lower value",0.986
same,normalized growth,"S. cerevisiae deletion strains, locus YKL085W, strain MDH1 (second series), stronger effect = lower value",0.984
same,normalized growth,"S. cerevisiae deletion strains, locus YKL085W, strain MDH1, stronger effect = lower value",0.984
same,normalized growth,"S. cerevisiae deletion strains, locus YKL160W, strain elf1, stronger effect = lower value",0.953
same,normalized growth,"S. cerevisiae deletion strains, locus YKL190W, strain CNB1, stronger effect = lower value",0.982
same,normalized growth,"S. cerevisiae deletion strains, locus YKR001C, strain vps1, stronger effect = lower value",0.996
same,normalized growth,"S. cerevisiae deletion strains, locus YKR026C, strain gcn3, stronger effect = lower value",0.926
same,normalized growth,"S. cerevisiae deletion strains, locus YKR091W, strain srl3, stronger effect = lower value",0.955
same,normalized growth,"S. cerevisiae deletion strains, locus YLL001W, strain dnm1, stronger effect = lower value",0.94
same,normalized growth,"S. cerevisiae deletion strains, locus YLL026W, stronger effect = lower value",0.945
same,normalized growth,"S. cerevisiae deletion strains, locus YLL041C, strain sdh2, stronger effect = lower value",0.951
same,normalized growth,"S. cerevisiae deletion strains, locus YLR027C, strain aat2, stronger effect = lower value",0.96
same,normalized growth,"S. cerevisiae deletion strains, locus YLR039C, strain RIC1, stronger effect = lower value",0.965
same,normalized growth,"S. cerevisiae deletion strains, locus YLR058C, strain SHM2, stronger effect = lower value",0.999
same,normalized growth,"S. cerevisiae deletion strains, locus YLR102C, strain apc9, stronger effect = lower value",1.03
same,normalized growth,"S. cerevisiae deletion strains, locus YLR113W, strain HOG1, stronger effect = lower value",0.584 (active)
same,normalized growth,"S. cerevisiae deletion strains, locus YLR221C, strain rsa3, stronger effect = lower value",0.949
same,normalized growth,"S. cerevisiae deletion strains, locus YLR258W, strain gsy2, stronger effect = lower value",0.943
same,normalized growth,"S. cerevisiae deletion strains, locus YLR262C, strain YPT6 (second series), stronger effect = lower value",0.792 (active)
same,normalized growth,"S. cerevisiae deletion strains, locus YLR262C, strain YPT6, stronger effect = lower value",0.976
same,normalized growth,"S. cerevisiae deletion strains, locus YLR268W, strain sec22, stronger effect = lower value",1.02
same,normalized growth,"S. cerevisiae deletion strains, locus YLR320W, strain mms22, stronger effect = lower value",0.955
same,normalized growth,"S. cerevisiae deletion strains, locus YLR330W, strain CHS5, stronger effect = lower value",0.995
same,normalized growth,"S. cerevisiae deletion strains, locus YLR342W, strain FKS1 (second series), stronger effect = lower value",0.997
same,normalized growth,"S. cerevisiae deletion strains, locus YLR342W, strain FKS1, stronger effect = lower value",0.922
same,normalized growth,"S. cerevisiae deletion strains, locus YLR357W, strain rsc2, stronger effect = lower value",0.888
same,normalized growth,"S. cerevisiae deletion strains, locus YLR370C, strain arc18, stronger effect = lower value",0.936
same,normalized growth,"S. cerevisiae deletion strains, locus YLR371W, strain rom2, stronger effect = lower value",1.01
same,normalized growth,"S. cerevisiae deletion strains, locus YLR384C, strain iki3, stronger effect = lower value",0.945
same,normalized growth,"S. cerevisiae deletion strains, locus YLR418C, strain cdc73, stronger effect = lower value",1.03
same,normalized growth,"S. cerevisiae deletion strains, locus YML016C, strain PPZ1, stronger effect = lower value",0.999
same,normalized growth,"S. cerevisiae deletion strains, locus YML032C, strain rad52, stronger effect = lower value",1.01
same,normalized growth,"S. cerevisiae deletion strains, locus YML120C, strain ndi1, stronger effect = lower value",0.958
same,normalized growth,"S. cerevisiae deletion strains, locus YML124C, strain tub3, stronger effect = lower value",1
same,normalized growth,"S. cerevisiae deletion strains, locus YMR058W, strain fet3, stronger effect = lower value",0.947
same,normalized growth,"S. cerevisiae deletion strains, locus YMR078C, strain ctf18, stronger effect = lower value",1.01
same,normalized growth,"S. cerevisiae deletion strains, locus YMR125W, strain sto1, stronger effect = lower value",0.913
same,normalized growth,"S. cerevisiae deletion strains, locus YMR129W, stronger effect = lower value",0.944
same,normalized growth,"S. cerevisiae deletion strains, locus YMR205C, strain PFK2, stronger effect = lower value",0.955
same,normalized growth,"S. cerevisiae deletion strains, locus YMR223W, strain ubp8, stronger effect = lower value",1.01
same,normalized growth,"S. cerevisiae deletion strains, locus YMR231W, strain pep5, stronger effect = lower value",0.92 (active)
same,normalized growth,"S. cerevisiae deletion strains, locus YMR263W, strain SAP30, stronger effect = lower value",0.989
same,normalized growth,"S. cerevisiae deletion strains, locus YMR307W, strain GAS1, stronger effect = lower value",1
same,normalized growth,"S. cerevisiae deletion strains, locus YNL067W, strain RPL9B, stronger effect = lower value",0.997
same,normalized growth,"S. cerevisiae deletion strains, locus YNL071W, strain lat1, stronger effect = lower value",0.935
same,normalized growth,"S. cerevisiae deletion strains, locus YNL128W, strain TEP1, stronger effect = lower value",1.01
same,normalized growth,"S. cerevisiae deletion strains, locus YNL153C, strain GIM3, stronger effect = lower value",0.997
same,normalized growth,"S. cerevisiae deletion strains, locus YNL183C, strain NPR1, stronger effect = lower value",0.731 (active)
same,normalized growth,"S. cerevisiae deletion strains, locus YNL209W, strain ssb2, stronger effect = lower value",0.971
same,normalized growth,"S. cerevisiae deletion strains, locus YNL233W, strain BNI4, stronger effect = lower value",0.971
same,normalized growth,"S. cerevisiae deletion strains, locus YNL248C, strain rpa49, stronger effect = lower value",0.941
same,normalized growth,"S. cerevisiae deletion strains, locus YNL250W, strain rad50, stronger effect = lower value",1
same,normalized growth,"S. cerevisiae deletion strains, locus YNL271C, strain bni1, stronger effect = lower value",0.996
same,normalized growth,"S. cerevisiae deletion strains, locus YNL298W, strain CLA4, stronger effect = lower value",0.976
same,normalized growth,"S. cerevisiae deletion strains, locus YNL307C, strain MCK1, stronger effect = lower value",1.01
same,normalized growth,"S. cerevisiae deletion strains, locus YNL322C, strain KRE1 (second series), stronger effect = lower value",0.882 (active)
same,normalized growth,"S. cerevisiae deletion strains, locus YNL322C, strain KRE1, stronger effect = lower value",0.994
same,normalized growth,"S. cerevisiae deletion strains, locus YNR049C, strain mso1, stronger effect = lower value",0.929
same,normalized growth,"S. cerevisiae deletion strains, locus YNR052C, strain pop2, stronger effect = lower value",1.01
same,normalized growth,"S. cerevisiae deletion strains, locus YOL006C, strain TOP1, stronger effect = lower value",1.04
same,normalized growth,"S. cerevisiae deletion strains, locus YOL012C, strain htz1",1.19
same,normalized growth,"S. cerevisiae deletion strains, locus YOL147C, strain pex11, stronger effect = lower value",1.01
same,normalized growth,"S. cerevisiae deletion strains, locus YOR001W, strain rrp6, stronger effect = lower value",0.953
same,normalized growth,"S. cerevisiae deletion strains, locus YOR061W, strain CKA2, stronger effect = lower value",0.999
same,normalized growth,"S. cerevisiae deletion strains, locus YOR069W, strain VPS5, stronger effect = lower value",1
same,normalized growth,"S. cerevisiae deletion strains, locus YOR070C, strain gyp1, stronger effect = lower value",0.947
same,normalized growth,"S. cerevisiae deletion strains, locus YOR080W, strain dia2, stronger effect = lower value",0.925
same,normalized growth,"S. cerevisiae deletion strains, locus YOR083W, strain WHI5, stronger effect = lower value",0.956
same,normalized growth,"S. cerevisiae deletion strains, locus YOR106W, strain vam3, stronger effect = lower value",0.942
same,normalized growth,"S. cerevisiae deletion strains, locus YOR136W, strain idh2, stronger effect = lower value",1.02
same,normalized growth,"S. cerevisiae deletion strains, locus YOR144C, strain elg1, stronger effect = lower value",1.02
same,normalized growth,"S. cerevisiae deletion strains, locus YOR184W, strain ser1, stronger effect = lower value",1.03
same,normalized growth,"S. cerevisiae deletion strains, locus YOR231W, strain MKK1, stronger effect = lower value",0.796 (active)
same,normalized growth,"S. cerevisiae deletion strains, locus YOR265W, strain rbl2, stronger effect = lower value",0.943
same,normalized growth,"S. cerevisiae deletion strains, locus YOR270C, strain vph1, stronger effect = lower value",0.971
same,normalized growth,"S. cerevisiae deletion strains, locus YOR290C, strain snf2, stronger effect = lower value",0.962
same,normalized growth,"S. cerevisiae deletion strains, locus YOR316C, strain cot1, stronger effect = lower value",1.01
same,normalized growth,"S. cerevisiae deletion strains, locus YPL051W, strain arl3, stronger effect = lower value",0.943
same,normalized growth,"S. cerevisiae deletion strains, locus YPL055C, strain LGE1, stronger effect = lower value",1.01
same,normalized growth,"S. cerevisiae deletion strains, locus YPL078C, strain atp4, stronger effect = lower value",0.93
same,normalized growth,"S. cerevisiae deletion strains, locus YPL106C, strain sse1, stronger effect = lower value",1.03
same,normalized growth,"S. cerevisiae deletion strains, locus YPL240C, strain hsp82, stronger effect = lower value",0.937
same,normalized growth,"S. cerevisiae deletion strains, locus YPL241C, strain CIN2, stronger effect = lower value",1
same,normalized growth,"S. cerevisiae deletion strains, locus YPL256C, strain CLN2, stronger effect = lower value",0.756 (active)
same,normalized growth,"S. cerevisiae deletion strains, locus YPR119W, strain clb2, stronger effect = lower value",1.01
same,normalized growth,"S. cerevisiae deletion strains, locus YPR141C, strain kar3, stronger effect = lower value",1.01
same,normalized growth,"S. cerevisiae deletion strains, locus YPR163C, strain tif3, stronger effect = lower value",1.02
same,normalized growth,"S. cerevisiae deletion strains, locus YPR167C, strain met16, stronger effect = lower value",1.05
same,normalized growth,"S. cerevisiae deletion strains, strain wtn01, stronger effect = lower value",1.01
same,normalized growth,"S. cerevisiae strains, strain wild type, stronger effect = lower value",1
